# FUS suppressor = suppressors of FUS proteinopathy in yeast; S. cerevisiae FUS-expressing, growth rescue, OD600, 24 h; Potency, µM (series often up to 76.6 µM), hits mostly activators; actives 0.24% (n = 390,000); AID 1347120;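 further: plate controls were DMSO vehicle for no effect and reference control for full effect; nearly all actives have a fitted effect of over 55% in size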
#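 Absorbance at 600 nm, taken 24hr after compound addition, measured rescue of FUS-yeast growth at 30C. Induction used 2% galactose with seeding at OD 0.005. Controls: CP55940 from 92uM final, DMSO only.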
# TDP-43 yeast inh = rescues yeast growth from TDP-43 toxicity; TDP-43 expressing yeast growth rescue, BacTiter-Glo, 24 h; Potency, µM (doses to about 46.1 µM), without a hit: top-dose growth rescue (activation), hits mostly activators; actives 1.8% (n = 410,000); further: % of control where 0% means no effect; nearly all actives have a fitted effect of over 50% in size
#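 Cell-based yeast growth screen: TDP-43 expression induced in galactose, inoculum OD600=0.02 after raffinose pregrowth to mid-log. Read-out BacTiter-Glo luminescence at 24 hr, 30 deg C; inhibition of toxicity seen as signal increase.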
# aSyn yeast inh = alpha-synuclein toxicity inhibition in yeast; Potency, µM (highest dose often 46.1 µM), for inactives: top-dose growth rescue (activation), most hits filed as activators; Yeast expressing alpha-synuclein, growth rescue, BacTiter-Glo, 24 h; AID 652106; actives 0.14% (n = 370,000); further: % of control where 0% means no effect; nearly all actives have a fitted effect of over 65% in size
#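 Galactose-induced alpha-syn yeast (OD600=0.02, raffinose-pregrown) + pinned cpd, 24 hr, 30 deg C; growth by BacTiter-Glo luminescence. Growth restoration scores as activation.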
# Abeta rescue = restores growth of yeast expressing A-beta42 peptide. Potency, µM (titrated, usually from 46.1 µM), most hits filed as activators. actives 0.063% (n = 410,000). yeast expressing A-beta42, growth rescue, OD600, 48 h; response scale: 0% DMSO, 100% iron-clioquinol control; further: nearly all actives have a fitted effect of over 55% in size
#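 Yeast A-beta toxicity model in growth medium with pinned compounds, 48 h at 30 C; growth read as absorbance at 600 nm. Normalized to FeCl3/clioquinol equimolar mix (positive) and DMSO (negative).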
# An asterisk follows results filed as active; i = inactive; ? = inconclusive; / = no result given. Most compounds without a hit are left out; they make up all but 2.1% or so of the library. The call rests on the fitted dose curve; in most records, active means well fitted curve in the direction sought with a large enough effect; inconclusive means small, poorly fitted or top-dose-only effect, or another doubt; inactive means no such curve, though single readings can be large; an effect the other way counts as inactive or inconclusive. Potency means the concentration at half of the fitted maximal effect.
SMILES,FUS suppressor,TDP-43 yeast inh,aSyn yeast inh,Abeta rescue
COc1ccc(Cn2cc(CN3CCc4onc(-c5ccc(Br)cc5)c4C3=O)nn2)cc1,?,17.8µM*,18.8%,i
S=C(NCc1ccc(Cl)cc1)Nc1ccccc1,i,?,8.8%,12.6µM*
COCCNC(=S)N1CCN(c2nc(-c3ccccc3)cs2)CC1,i,28.6%,-3.9%,i
CCN(Cc1ccccc1)C(=O)c1cc(-c2ccccc2)n[nH]1,i,17.8µM*,/,i
Cc1cccc(N2CCN(C(=O)c3ccc4nc(N5CCC(C)CC5)sc4c3)CC2)c1C,i,8.8%,/,i
Cc1cccc(-c2cc3nc(C)cc(C)n3n2)c1,i,-13.1%,-2.3%,i
O=C(CCCOc1cccc(Br)c1)NCCOc1ccccc1,i,12.6µM*,9.6%,i
CCN1CCSc2ccc(C(=O)NCc3ccccc3Br)cc21,i,19.4%,-7.6%,i
COc1ccc(NS(=O)(=O)c2ccc(-c3cnc(C4CC4)o3)cc2)cc1Cl,?,28.2%,/,i
Cc1noc(/C=C/c2ccco2)c1S(=O)(=O)N1CCC(C(=O)Nc2ccc(F)c(Cl)c2)CC1,?,-17.8%,/,i
Fc1cccc(NCc2cccn2-c2nnc(N3CCOCC3)s2)c1,i,19.4%,22.4µM*,i
O=C(CSc1nnc(CNc2ccc(Cl)cc2)o1)Nc1nc2c(s1)CCCC2,35.5µM*,18.9%,-4.7%,i
CN(CCOC(=O)CC1C=CCC1)C1CN(Cc2cn(Cc3ccccc3Cl)nn2)S(=O)(=O)C1 (stereo not given),i,/,/,/
Cc1ccccc1NC(=S)NCc1ccc(F)cc1,i,15.8%,18.4%,?
Cc1cc(-c2cccc([N+](=O)[O-])c2)nc2ccccc12,i,11.2µM*,-2.3%,i
COc1ccccc1N1CCN(C(=O)c2sc3nc(-c4ccc(F)cc4)cn3c2C)CC1,?,11.2µM*,17.3%,i
NC1(c2ccc(-c3nc4ccn5c(=O)[nH]nc5c4cc3-c3ccccc3)cc2)CCC1,/,/,1.7%,/
CCCOc1ccc(N2C(=O)CC(N3CCN(c4ccccc4OC)CC3)C2=O)cc1 (stereo not given),i,25.1µM*,?,i
CCOc1ccc(NCc2cccn2-c2nnc(N3CCC(C(=O)NCCc4ccc(OC)c(OC)c4)CC3)s2)cc1,25.1µM*,-6.4%,/,i
COc1ccc(NC(=O)CSC2=Nc3ccccc3C3=NC(CCC(=O)NCc4ccc(F)cc4)C(=O)N23)cc1Cl (stereo not given),i,-2.3%,/,i
Cc1cc(OCCSc2nnc(-c3cccs3)n2C)ccc1Cl,i,?,-0.7%,i
O=C(CCSCc1ccc(Cl)cc1)NCCc1ccccc1,i,18.4%,9.8%,i
O=C(CSc1nc(Nc2ccccc2)c2ccccc2n1)c1ccc(Cl)cc1,i,19.2%,/,i
Cn1cnc(S(=O)(=O)N2CCCC(C(=O)NCc3ccccc3Cl)C2)c1 (stereo not given),i,-2.5%,/,i
COc1ccccc1NC(=S)NCCc1ccc(Cl)cc1,i,15.8µM*,6.0%,i
SMILES,FUS suppressor,TDP-43 yeast inh,aSyn yeast inh,Abeta rescue
CCN(CC)c1ccc(/C=C/C2=C3C=CC=CC3NC=C2)cc1 (stereo not given),/,/,-1.6%,/
CC1CCCC(C)N1C(=O)CSc1nc2ccccc2s1 (stereo not given),i,7.94µM*,/,i
CCOc1sc2nc(C)n(CC(=O)Nc3cccc(C)c3)c(=O)c2c1C,i,17.8%,/,i
O=C(O)C1C2C=CC(CC2)C1C(=O)O (stereo not given),?,20µM*,9.1%,?
Nc1nc(SCC(=O)N2N=C3/C(=C\c4ccco4)CCCC3C2c2ccco2)n[nH]1 (stereo not given),31.6µM*,-8.0%,9.5%,i
CC1CCN(C(=S)SCc2nc(N)nc(Nc3ccccc3)n2)CC1,?,?,11.4%,22.4µM*
CC(=O)/C(=N/Nc1cccc(Cl)c1)N1CCOCC1,i,17.8µM*,12.2%,i
CCN(CC)C(=O)[C@H]1CC(CC(=O)NCC23CC4CC(CC(C4)C2)C3)C(=O)N2CCc3c([nH]c4ccccc34)[C@]12C (stereo not given in full),i,28.2µM*,?,i
CC(=O)Nc1sc2c(c1-c1nc3ccccc3s1)CNC2,i,/,/,/
CCN1CCN(CCNC(=O)c2ccc3c(c2)N(Cc2cccc(Cl)c2)C(=O)c2ccccc2S3=O)CC1 (stereo not given),i,-11.1%,-2.0%,i
Cc1cccc(N2CCN(C(=O)C3CCN(C(=O)c4cc5sccc5n4C)CC3)CC2)c1C,?,35.5µM*,/,?
O/N=C1\CCCc2ccc3ccccc3c21,i,11.2µM*,11.6%,i
COc1ccc(C2=NN3C(C2)c2ccccc2OC32C(=O)N(C)c3ccccc32)cc1 (stereo not given),?,22.4µM*,5.3%,i
Cc1cccc(C2=NN(c3ccccc3)[C@@H](C(=O)N3CCOC3=O)[C@@H]2c2ccc(F)cc2)c1,5.62µM*,1.3%,22.9%,i
CN(C)c1nc(-c2ccccc2)ncc1S(=O)(=O)c1ccccc1,i,15.8µM*,9.5%,i
Cc1csc(SCC(=O)Nc2nc(-c3ccccc3)cs2)n1,i,14.1µM*,-1.8%,i
Cc1ccc(-c2nnn(CC(=O)N(CC3CCCO3)C(C(=O)NC3CCCC3)c3ccc(O)cc3)n2)o1 (stereo not given),28.2µM*,-8.3%,-3.8%,i
O=S1(=O)c2c(cccc2N2CCC[C@H]2CO)O[C@H]2CCN1C2,i,/,/,/
COc1cc(-c2cc3nc(NCCN(C)C)ccn3n2)cc(OC)c1OC,i,-3.2%,-0.8%,i
C=CCc1c(C)nc2nc(SCC(=O)Nc3ccc(C)c(C)c3)nn2c1C,i,28.9%,/,i
c1cnc(SCCOc2cccc3ccccc23)nc1,i,11.2µM*,-4.7%,i
COc1ccc(OC)c(NC(=O)CCc2nc(-c3ccc(C)cc3)no2)c1,i,-1.1%,/,i
CN1C[C@@H]2[C@@H]3C(=O)N(Cc4ccccc4)C(=O)[C@@H]3[C@](Cc3ccccc3)(C1=O)N2C(=O)c1ccc(Cl)c(Cl)c1,14.1µM*,-3.5%,2.0%,i
Cc1cccc(N2CCN(C(=O)COc3ccc4c(c3)CCC4)CC2)c1C,/,19.6%,8.2%,i
COc1ccccc1C(=O)NCCSc1c(C)[nH]c2ccccc12,i,31.6µM*,/,?
Cc1cc(N/N=C/c2cccc(Cl)c2)nc(-n2nc(C)cc2C)n1,i,14.1µM*,12.0%,i
O=C(CCC(=O)N1CCSc2ccccc21)NCc1ccccc1Cl,i,6.3%,/,i

# Bioassay records deposited in PubChem by National Center for Advancing Translational Sciences (NCATS).
